Measured values taken from PubChem BioAssay AID2391 (Southern Research Specialized Biocontainment Screening …, 2010).
In all, about 310,000 compounds went through this assay and about 410 (0.13%) were called active. Another 2% or so got no clear call; they are omitted. A selection follows. Entries with a potency or affinity are not part of this list. Values without a mark were called inactive. The rule behind the calls is not given here.

Assay: RSV antiviral activity via CPE protection, HEp-2 cells, primary 10 µM value included (AID 2391)
Conditions: RSV-induced CPE inhibition, at 10 µM, hits give high values

For `CCN(CC(=O)Nc1c(F)cccc1F)C(=O)C1CCN(C(=O)Nc2ccccc2)CC1`, which CPE inhibition is on record?
The CPE inhibition was 0.36%.

Which CPE inhibition does the source give for `O=C(NC1CCCC1)C1CC(=O)N(c2ccccc2)C1` (stereo not given) here?
Its CPE inhibition is 1.22%.

Which CPE inhibition does the source give for `CS(=O)(=O)c1ccc(C(=O)OCC(=O)Nc2cccc(S(=O)(=O)N3CCCC3)c2)cc1` here?
Its CPE inhibition is 1.77%.

For `O=C(CSc1nccn(-c2ccc(Br)cc2)c1=O)Nc1ccccc1F`, which CPE inhibition is on record?
The CPE inhibition was 0.04%.

Which CPE inhibition does the source give for `CSc1nc(Oc2ccc(C)cc2)cc(C(F)(F)F)n1` here?
The CPE inhibition was 0.19%.

Which CPE inhibition does the source give for `CCNC(=S)N1CCN(c2nc(-c3ccc(F)cc3)cs2)CC1` here?
Its CPE inhibition is 2.45%.

Which CPE inhibition does the source give for `O=C(c1ccc(-c2ccccc2Cl)o1)N1CCN(S(=O)(=O)c2cccs2)CC1` here?
Its CPE inhibition is 0.24%.

With `CCOC(=O)[C@H]1[C@H]2COc3cc(OC)ccc3[C@@H]2N2C(=O)CN(Cc3ccc(OC)cc3)C(=O)[C@@]12C` as the compound, how does the CPE inhibition read?
The CPE inhibition was 2.03%.

With `COc1ccc(NC(=S)NCCN2CCC(C)CC2)cc1Cl` as the compound, how does the CPE inhibition read?
Its CPE inhibition is -1.89%.

With `CC(C)OCCCNC(=O)c1ccc2c(c1)NC(=O)c1ccccc1S2` as the compound, how does the CPE inhibition read?
Its CPE inhibition is 3.89%.

With `COc1ccc2occ(C(C)=O)c2c1` as the compound, how does the CPE inhibition read?
Its CPE inhibition is 0.49%.

With `COc1ccc(C(=O)c2coc3ccc(OC(C)=O)cc23)cc1` as the compound, how does the CPE inhibition read?
Its CPE inhibition is 4.53%.

Which CPE inhibition does the source give for `CN1C=C(C(F)(F)F)C=C/C1=C(\C#N)c1nnc2n1CCCCC2` here?
Its CPE inhibition is 1.8%.

For `COc1ccc(C2CCCN2C(=O)Nc2ccccc2)cc1OC` (stereo not given), which CPE inhibition is on record?
Its CPE inhibition is 2.18%.

With `COc1ccc(CNC(=O)CCCn2nc(C)n3ccnc3c2=O)cc1` as the compound, how does the CPE inhibition read?
Its CPE inhibition is 1%.

Which CPE inhibition does the source give for `C=Cn1cc[n+](CC(=O)c2cccs2)c1` here?
The CPE inhibition was 0.58%.

For `COc1ccc2[nH]cc(C(=O)CN3CCC(C)CC3)c2c1`, which CPE inhibition is on record?
The CPE inhibition was 0.91%.

For `COc1ccc2[nH]cc(C(=O)CN3CCCCC3)c2c1`, which CPE inhibition is on record?
Its CPE inhibition is -0.42%.

Which CPE inhibition does the source give for `O=C1CCCN1c1ccc(C(=O)N(Cc2nnc(-c3ccc(Cl)cc3)o2)C2CC2)cc1` here?
Its CPE inhibition is 1.99%.

For `O=C(c1ccc(Cl)c(S(=O)(=O)N2CCOCC2)c1)N(Cc1nnc(-c2ccccc2Cl)o1)C1CC1`, which CPE inhibition is on record?
The CPE inhibition was 14.6%.

With `CC(C)CCOC(=O)C(C)Sc1n[nH]c(=O)[nH]c1=O` (stereo not given) as the compound, how does the CPE inhibition read?
The CPE inhibition was 8.79%.

Which CPE inhibition does the source give for `COC(=O)c1ccccc1NC(=O)c1ccc(-c2ccc(Br)cc2)o1` here?
Its CPE inhibition is 4.75%.

With `O=C(NC(=S)Nc1ccccc1O)c1ccc(-c2ccc(Cl)cc2)o1` as the compound, how does the CPE inhibition read?
The CPE inhibition was -1.25%.

For `Cc1c(NC(=S)NC(=O)c2ccc(-c3ccc(Cl)cc3)o2)cccc1C(=O)O`, which CPE inhibition is on record?
The CPE inhibition was 53.5%.

With `Cc1ccc(NC(=S)NC(=O)c2ccc(-c3ccc(Cl)cc3)o2)c(O)c1` as the compound, how does the CPE inhibition read?
The CPE inhibition was 1.42%.

With `Cc1cc(O)c(NC(=S)NC(=O)c2ccc(-c3ccc(Cl)cc3)o2)cc1C` as the compound, how does the CPE inhibition read?
The CPE inhibition was 11.3%.

Which CPE inhibition does the source give for `O=C(O)c1ccc(NC(=S)NC(=O)c2ccc(-c3ccc(Br)cc3)o2)cc1` here?
The CPE inhibition was 10.7%.

For `O=C(N/C(=C/c1cccc([N+](=O)[O-])c1)C(=O)N1CCCCC1)c1ccco1`, which CPE inhibition is on record?
Its CPE inhibition is -0.57%.

Which CPE inhibition does the source give for `Cc1ccc(S(=O)(=O)NC(C)(C)CN2CCNCC2)cc1` here?
Its CPE inhibition is -0.5%.

For `O=C(CCCCCN1C(=O)c2cccc3cccc(c23)C1=O)N1CCOCC1`, which CPE inhibition is on record?
The CPE inhibition was 2.04%.

Which CPE inhibition does the source give for `CCCc1c(NC(=O)Nc2ccc(F)cc2)cnn1-c1ccc(Cl)cc1` here?
The CPE inhibition was 4.89%.

With `CCCc1c(C(=O)Nc2ccc(F)cc2)cnn1-c1ccccc1` as the compound, how does the CPE inhibition read?
The CPE inhibition was 3.97%.

For `O=C(c1ccco1)N1CCN(c2ccccc2F)CC1`, which CPE inhibition is on record?
The CPE inhibition was 0.67%.

With `CNC(=O)N1c2ccccc2C=Cc2ccccc21` as the compound, how does the CPE inhibition read?
Its CPE inhibition is 0.96%.

With `CCN(CC)C(=O)N1c2ccccc2Sc2ccccc21` as the compound, how does the CPE inhibition read?
The CPE inhibition was 11.5%.

Which CPE inhibition does the source give for `COc1cc(NC(=S)NC(=O)c2c(OC)cccc2OC)ccc1NC(=O)c1cccs1` here?
The CPE inhibition was 2.67%.

With `COc1cc(NC(=S)NC(=O)c2cc(C)cc(C)c2)ccc1NC(=O)c1cccs1` as the compound, how does the CPE inhibition read?
Its CPE inhibition is 7.54%.

With `COc1cccc(C(=O)Nc2cc(NC(=O)c3cccs3)ccc2C)c1` as the compound, how does the CPE inhibition read?
The CPE inhibition was 10.5%.

Which CPE inhibition does the source give for `Cc1ccc(NC(=O)c2cccs2)cc1NC(=O)c1ccccc1Cl` here?
The CPE inhibition was 2.07%.

For `CCCCN(C)CCNC(=O)c1cn(C)c(=O)c2c1c1ccccc1n2C`, which CPE inhibition is on record?
The CPE inhibition was 1.07%.

Which CPE inhibition does the source give for `COc1ccc(OC)c(C2C(C#N)=C(N)N(N(C)C)C3=C2C(=O)CC(C)(C)C3)c1` (stereo not given) here?
The CPE inhibition was 1.69%.

With `Nc1ccc2nc(SCC(=O)N3CCOCC3)sc2c1` as the compound, how does the CPE inhibition read?
The CPE inhibition was 0.05%.

For `CCN(CC)CCNC(=O)c1ccc(NC(=O)Cc2ccccc2F)cc1`, which CPE inhibition is on record?
Its CPE inhibition is -0.24%.

With `COc1ccc(Cl)cc1NC(=O)NCc1cccnc1` as the compound, how does the CPE inhibition read?
The CPE inhibition was 2.51%.

With `Nc1nnnn1/N=C/c1ccc(F)cc1` as the compound, how does the CPE inhibition read?
Its CPE inhibition is 1.72%.

For `Nc1nnnn1/N=C/c1ccc(Br)cc1`, which CPE inhibition is on record?
The CPE inhibition was 7.9%.

With `O=C(COc1ccccc1[N+](=O)[O-])OCCCOC(=O)COc1ccccc1[N+](=O)[O-]` as the compound, how does the CPE inhibition read?
Its CPE inhibition is 0.68%.

With `CCN1/C(=C2\C(=O)N(C)C(=S)N2c2ccccc2)C=Cc2ccccc21` as the compound, how does the CPE inhibition read?
The CPE inhibition was 1.96%.

Which CPE inhibition does the source give for `CC1(C)Cc2cccc(OCC(=O)Nc3nccs3)c2O1` here?
The CPE inhibition was 1.37%.

With `CC1(C)Cc2cccc(OCC(=O)Nc3cccnc3)c2O1` as the compound, how does the CPE inhibition read?
Its CPE inhibition is 0.28%.

With `COc1ccc(C)cc1Nc1n[n+](-c2ccccc2)c(-c2cc(OC)c(OC)cc2Br)s1` as the compound, how does the CPE inhibition read?
The CPE inhibition was 13.7%.

Which CPE inhibition does the source give for `COC(=O)c1cc(NS(=O)(=O)c2ccc(NCc3cccnc3)c([N+](=O)[O-])c2)cc(C(=O)OC)c1` here?
Its CPE inhibition is 1.44%.

For `COc1ccccc1NC(=O)N1CCN(c2ccc3nnc(-c4ccc(F)cc4)n3n2)CC1`, which CPE inhibition is on record?
Its CPE inhibition is 20.8%.

For `CCSc1ccccc1C(=O)N1CCC2(CC1)CC(=O)c1ccccc1O2`, which CPE inhibition is on record?
Its CPE inhibition is 2.51%.

Which CPE inhibition does the source give for `COc1cccc(NC(=O)COc2cccc3c2CCNC3=O)c1` here?
Its CPE inhibition is -2.16%.

For `Cc1ccccc1NC(=O)COc1cccc2c1CCNC2=O`, which CPE inhibition is on record?
Its CPE inhibition is -2.82%.

With `CCOC(=O)NC(Nc1ccc(C)cn1)(C(F)(F)F)C(F)(F)F` as the compound, how does the CPE inhibition read?
The CPE inhibition was 0.51%.

Which CPE inhibition does the source give for `Cc1cccc(C(=O)NC2CCN(CC(=O)N3CCOCC3)CC2)c1` here?
Its CPE inhibition is 0.56%.

For `c1ccc(-c2nnc3ccc(N4CCCC4)nn23)cc1`, which CPE inhibition is on record?
The CPE inhibition was 13.9%.

With `O=C(c1ccc(Br)o1)N1CCN(c2ccc3nnc(-c4ccc(F)cc4)n3n2)CC1` as the compound, how does the CPE inhibition read?
Its CPE inhibition is 1.21%.
